Results filed as inconclusive are left out. Where a call stands in place of a potency, no number is given. Active and inactive are the calls of the source. Calls follow the shape of the dose curve; as a rule, active = well fitted activation curve with a large enough effect; inconclusive = small, poorly fitted or top-dose-only effect; inactive = flat fitted curve, though single readings scatter.
Molecular target: Pyruvate kinase PKM (Homo sapiens) (UniProt P14618)
Test: Confirmation Concentration-Response Assay for Activators of Human Muscle isoform 2 Pyruvate Kinase: for Probe SAR; also: nearly all actives have a fitted effect of over 60% in size
Conditions: purified PKM2, ATP generation, Kinase-Glo luminescence; series mostly up to 57.5 µM
Source text: NIH Chemical Genomics Center [NCGC]
Matthew G. Vander Heiden, M.D., Ph.D. [Harvard Medical School, 77 Avenue Louis Pasteur, Boston, MA 02115]
Human pyruvate kinase muscle 2 (hPK-M2) enzyme was supplied as a highly purified (>95% pure) preparation from Harvard Medical School and assayed for its ability to generate ATP from ADP using phosphoenolpyruvate (PEP) as a substrate. ATP generation was detected in a coupled reaction by luciferase-mediated luminescence, an ATP-dependent process. […] The enzyme was assayed at an intermediate level of activity to screen for both inhibitors and activators.
NCGC Assay Protocol Summary:
Three uL of substrate mix (at r.t.) in assay buffer (50 mM Imidazole pH7.2, 50 mM KCl, 7 mM MgCl2, 0.01% Tween 20, 0.05% BSA) was dispensed into white solid bottom 1,536 well microtiter plates so that the final concentrations of substrates in the assay were 0.1 mM ADP and 0.5 mM PEP. 23 nL of compound were delivered by a pin tool and 1 uL of enzyme mix (final concentration of 0.1 nM) in assay buffer (4 degree Celsius) was added. Plates were incubated at room temperature for 1 hour. Two uL of detection mix (Kinase-Glo, Promega; at 4 degree Celsius protected from light) was added and luminescence read by a ViewLux (Perkin Elmer) at 1 second exposure/plate. Data were normalized to the uninhibited (column 3) and AC100 inhibition (no enzyme in column 2). To monitor activation, the first column contained a titration of the activator, NCGC00031955-03 (16-point 1:2 dilutions in duplicate starting at 57 uM) and the first 16 rows of column 4 contained 57 uM of NCGC00031955-03.
Potency is read from the fitted curve at half-maximal effect.

Sequence of Pyruvate kinase PKM (Homo sapiens) (P14618 whole entry, looked up, canonical isoform): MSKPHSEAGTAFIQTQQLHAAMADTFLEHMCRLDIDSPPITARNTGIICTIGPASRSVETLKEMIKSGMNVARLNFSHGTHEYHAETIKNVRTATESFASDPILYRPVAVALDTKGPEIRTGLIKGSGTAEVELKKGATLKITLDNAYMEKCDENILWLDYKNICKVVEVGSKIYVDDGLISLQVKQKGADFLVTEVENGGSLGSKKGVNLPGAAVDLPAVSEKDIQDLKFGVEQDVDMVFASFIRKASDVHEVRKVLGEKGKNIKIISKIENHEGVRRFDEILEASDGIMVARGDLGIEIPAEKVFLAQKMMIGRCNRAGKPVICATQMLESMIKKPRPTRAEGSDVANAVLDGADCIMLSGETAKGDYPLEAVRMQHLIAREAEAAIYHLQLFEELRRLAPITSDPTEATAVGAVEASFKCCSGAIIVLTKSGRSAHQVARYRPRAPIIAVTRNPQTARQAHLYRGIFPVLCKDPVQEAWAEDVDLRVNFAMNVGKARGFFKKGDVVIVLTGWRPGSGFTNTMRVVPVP

| SMILES | Potency |
| --- | --- |
| Nc1cccc(S(=O)(=O)N2CCN(S(=O)(=O)c3c(F)cccc3F)CC2)c1 | 0.13 µM (active) |
| Cc1ccc(NS(=O)(=O)c2ccc3c(c2)n(C)c(=O)n3C)cc1C | 1.46 µM (active) |
| COC(=O)c1ccccc1S(=O)(=O)Nc1ccc(OC)cc1 | inactive |
| O=C1CCc2cc([S+](=O)([O-])NC3CCOCC3)ccc2N1 | inactive |
| Nc1ccc(S(=O)(=O)N2CCN(S(=O)(=O)c3ccc4c(c3)OCCO4)CC2)cc1 | 0.366 µM (active) |
| O=S1(=O)N=C(Oc2ccc3ccccc3c2)c2ccccc21 | inactive |
| Cc1ccc(C)c(NC2=NS(=O)(=O)c3ccccc32)c1 | inactive |
| Cc1ccc(NS(=O)(=O)c2ccc3c(c2)CCC(=O)N3)cc1 | 5.8 µM (active) |
| O=C1c2ccccc2C(=O)N1Cc1ccccn1 | inactive |
| O=C1CCc2cc(S(=O)(=O)Nc3cccc(Br)c3)ccc2N1 | 0.259 µM (active) |
| N#Cc1ccc(OC2=NS(=O)(=O)c3ccccc32)cc1 | inactive |
| COc1cc(F)c(S(=O)(=O)N2CCCN(S(=O)(=O)c3ccc(NC(C)=O)cc3)CC2)c(F)c1 | 16.3 µM (active) |
| O=C1CCc2cc(S(=O)(=O)Nc3ccncc3)ccc2N1 | inactive |
| Cc1ccc(NS(=O)(=O)c2cc3c(cc2-c2ccco2)NC(=O)CO3)cc1C | 9.19 µM (active) |
| O=S1(=O)N=C(Oc2ccc(-c3ccccc3)cc2)c2ccccc21 | inactive |
| O=C1c2ccccc2C(=O)N1c1ccccn1 | inactive |
| CCNc1cccc(S(=O)(=O)N2CCCN(S(=O)(=O)c3ccc4c(c3)OCCO4)CC2)c1 | 0.206 µM (active) |
| O=C1c2ccccc2C(=O)N1c1cccc2ccncc12 | inactive |
| COc1cc(F)c(S(=O)(=O)N2CCN(S(=O)(=O)c3ccco3)CC2)c(F)c1 | 0.183 µM (active) |
| Cc1ccc(NS(=O)(=O)c2ccc3c(c2)CCC(=O)N3)cc1Cl | 0.326 µM (active) |

| SMILES | Potency |
| --- | --- |
| Cc1ccccc1Nc1c(-c2ccc(Cl)s2)nc2ccccn12 | inactive |
| CCCCN1C(=O)c2ccccc2C1=O | inactive |
| COc1cc(F)c(S(=O)(=O)N2CCN(S(=O)(=O)c3ccc(N)cc3)CC2)c(F)c1 | 0.13 µM (active) |
| O=[S+]1([O-])N=C(Oc2cccnc2)c2ccccc21 | inactive |
| COc1cc(F)c(S(=O)(=O)N2CCCN(S(=O)(=O)c3cccc(NC(C)=O)c3)CC2)c(F)c1 | 2.91 µM (active) |
| Cc1cc(NS(=O)(=O)c2ccc3c(c2)CCC(=O)N3)ccc1Cl | 0.517 µM (active) |
| CC(=O)Nc1ccc(OC2=NS(=O)(=O)c3ccccc32)cc1 | inactive |
| Cc1ccc2nc(-c3ccc(C)o3)c(Nc3ccc4c(c3)OCO4)n2c1 | inactive |
| O=C1CCc2cc(S(=O)(=O)Nc3ccc4ncccc4c3)ccc2N1 | inactive |
| COc1cccc(OC2=NS(=O)(=O)c3ccccc32)c1 | inactive |
| O=C1c2ccccc2C(=O)N1Cc1ccccc1 | inactive |
| COc1cc(F)c(S(=O)(=O)N2CCCN(S(=O)(=O)c3ccc4c(c3)OCCO4)CC2)c(F)c1 | 0.058 µM (active) |
| CC(=O)Nc1ccc(S(=O)(=O)N2CCCN(S(=O)(=O)c3ccc4c(c3)OCCO4)CC2)cc1 | 4.11 µM (active) |
| CC(=O)Nc1cccc(OC2=NS(=O)(=O)c3ccccc32)c1 | inactive |
| COc1cc(F)c(S(=O)(=O)N2CCN(S(=O)(=O)c3cccc(N)c3)CC2)c(F)c1 | 0.0231 µM (active) |
| O=S1(=O)N=C(Oc2cccc3ccccc23)c2ccccc21 | inactive |
| O=C1c2ccccc2C(=O)N1c1cccc2ncccc12 | inactive |
| O=C1c2ccccc2C(=O)N1c1cccc2cnccc12 | inactive |
| Nc1cc(S(=O)(=O)N2CCN(S(=O)(=O)c3ccc4c(c3)OCCO4)CC2)ccn1 | 3.26 µM (active) |
| O=S1(=O)N=C(Oc2ccccc2Cl)c2ccccc21 | inactive |

— PubChem BioAssay AID2533 (National Center for Advancing Translational Sciences (NCATS), 2010)
